DPM-DC inhibit – S. pneumoniae DPM-DC inhibitors, primary screen, biochemical, PK/LDH-coupled NADH fluorescence. purified DPM-DC. hit rate 0.49% among 65,000. calls only at 10 µM;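 active = the 320 compounds with the highest percent inhibition in the single-dose primary screen, excluding strongly autofluorescent ones, cut at about 32% in these data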;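 also: kinetic rate of NADH fluorescence loss reporting ADP formed by the decarboxylase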
PMK inhibit – S. pneumoniae PMK inhibitors, primary screen, biochemical, mevalonate pathway, pilot trial included. phosphomevalonate kinase (Streptococcus pneumoniae D39). purified PMK, PK/LDH-coupled NADH absorbance 340 nm. AID 539, 2006. hit rate 0.49% among 65,000. inhibition, % at 10 µM;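 active = top-ranked compounds by inhibition in the single 10 µM screen, taking a fixed number of the strongest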;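 also: 0% = full reaction with DMSO carrier and 100% = background rate without enzyme reaction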
Autofluor 339 – intrinsic fluorescence of library compounds, ex339/em460 – biochemical, MLSMR library, data from DPM-DC assay, artefact control, profiling panel. compound autofluorescence, ex339/em460 nm, NADH buffer; active compounds read high; 1 = no-compound wells, NADH background. fluorescence fold increase at 10 µM. hit rate 5.5% among 65,000. AID 709, 2007;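 active = at 10 µM, mean starting fluorescence two-fold or more over control wells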;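 also: signal is the first read of a kinetic run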
Spn MK inh – S. pneumoniae MK inhibitors, primary screen, biochemical, PK/LDH-coupled NADH absorbance | mevalonate kinase [Streptococcus pneumoniae D39] | purified MK, PK/LDH-coupled NADH absorbance 340 nm | inhibition, % at 10 µM | hit rate 0.48% among 65,000 | AID 555, 2006;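 active = ranked among the strongest by inhibition in the single 10 µM screen, a fixed top-ranked set picked for dose follow-up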
Abs 340nm – compound light absorbance at 340 nm, profiling panel, artefact control, biochemical, MLSMR library, data from PS, PMK, MK assays; compound absorbance at 340 nm, fold over control; fold change at 10 µM; 65,000 tested, under 10 active; AID 708, 2007;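 active = at 10 µM dose, initial 340 nm absorbance at least 2 fold that of control wells; inactive = change under 2 fold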;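 also: initial absorbance extrapolated from kinetic A340 decline of NADH oxidation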
NADH enzymes – inhibitors of PK/LDH coupling enzymes, profiling panel, artefact control, biochemical, MLSMR library; hit rate 0.02% among 65,000; AID 774, 2007; IC50, µM (series often up to 10 µM), inactives show at the top dose inhibition; coupled PK/LDH NADH assays, four targets;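 active = single-dose screening hits from any of four coupled enzyme assays that gave an IC50 when retested across doses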;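 also: the DPM-DC format reads NADH fluorescence rather than 340 nm absorbance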
The depositor's hits bear a star; i = inactive; · = no result shown; + = active, no number. In the library only some 6.8% were active in any assay of this set; here they are far more common.

SMILES	DPM-DC inhibit	PMK inhibit	Autofluor 339	Spn MK inh	Abs 340nm	NADH enzymes
Oc1ccc(-c2nc3ncccn3c2Nc2ccc3c(c2)OCCO3)cc1	i	12	1.1	15	1.1	9%
Cc1cc(C(=O)Nc2ccccn2)cs1	i	9	1.1	6	1	5%
COc1ccc(NC(=O)CC2Oc3ccc(C)cc3NC2=O)cc1 (centres undefined)	i	5	1.1	8	1	4%
O=C(Nc1nc2ccccc2[nH]1)c1ccc(F)cc1	i	12	0.99	6	1	7%
O=C(CSc1nc(-c2cccs2)cc(C(F)(F)F)n1)NCc1ccco1	i	9	1.1	13	1.1	7%
COCCN1CSC(=S)N(Cc2ccco2)C1	i	6	1	0	1	2%
Cc1cccc(C2Nc3ccccc3C(=O)N2c2ccccc2)n1 (centres undefined)	·	3	2.2*	3	1.1	3%
CSc1ccccc1NC(=O)c1cc(-c2cccs2)on1	i	11	2.3*	3	0.99	5%
CCOC(=O)C(C)Sc1nnc(CNC(=O)c2ccc(OC)cc2)n1C1CCCCC1 (centres undefined)	i	16	1.1	4	1	7%
CC(=O)c1cccc(NC(=O)N2CCCC2C(=O)Nc2cccc(C)c2C)c1 (centres undefined)	i	0	1.1	10	1	3%
COc1ccc(-c2cc(-c3cccs3)c(C#N)c(SCC(=O)NCc3ccco3)n2)cc1	i	4	2.5*	8	1	10%
CC1(C)Cc2nc3sc4c(N(CCO)CCO)ncnc4c3cc2CO1	·	7	2.3*	0	1	4%
O=C(O)CCc1ccc(-c2cccs2)n1CC1CCCO1 (centres undefined)	i	1	3*	5	1.1	12%
COc1cc(OC)c2c(C)c(Cl)c(=O)oc2c1	·	9	3.7*	0	1.1	5%
COc1ccc(N2CCN(C(=O)c3cn(C4CCCC4)c(=O)c4c3c3ccccc3n4C)CC2)cc1	i	16	1.3	5	1	7%
COC(=O)C1CCN(C(=O)COc2ccc(Cl)cc2)CC1	i	0	1.1	5	1	2%
CCOC(=O)N1CCN(C(=O)Nc2ccc3nc(C)sc3c2)CC1	i	4	1.2	0	1	1%
c1ccc(Cc2nnc3sc(-c4ccc5c(c4)OCO5)nn23)cc1	·	4	3.5*	6	1.1	5%
COc1ccccc1CCn1cnc2c3cc(C)ccc3n(C)c2c1=O	i	0	3.3*	4	1	8%
CCCCN(CCCC)CCn1cnc2c([nH]c3ccc(OC)cc32)c1=O	·	11	2.3*	0	1	2%
Cc1ccc2nc3c(cc(C#N)c(=O)n3-c3nccs3)c(=O)n2c1	·	9	3.8*	8	1.1	9%
O=c1c(-c2ccc3c(c2)OCCO3)coc2c(CN3CCOCC3)c(O)ccc12	·	2	3.8*	11	1.1	7%
CCOC(=O)c1ccc(NS(=O)(=O)c2cc(-c3nnnn3CC)ccc2OC)cc1	i	6	1	5	1.1	6%
CCOC(=O)c1ccccc1NC(=O)c1ccc(NS(C)(=O)=O)cc1	i	10	1.1	4	1	3%
Cc1oc(C(=O)O)cc1COc1ccc2c3c(c(=O)oc2c1C)CCCC3	·	12	2.2*	9	1.1	11%
SMILES	DPM-DC inhibit	PMK inhibit	Autofluor 339	Spn MK inh	Abs 340nm	NADH enzymes
N#Cc1nc(-c2ccco2)oc1N1CCc2ccccc2C1	·	8	3.8*	8	1.1	8%
CCOC(=O)c1c(NC(=O)c2ccco2)sc2c1CCCC2	·	10	2.1*	7	1.1	9%
CN1CCN(c2ncnc3c2[nH]c2ccc(F)cc23)CC1	·	0	2.3*	8	1.1	4%
Cc1ccccc1Cc1c(C)nc2c(C(=O)N3CCN(Cc4ccc5c(c4)OCO5)CC3)cnn2c1C	+	14	2.3*	0	1	8%
Cc1sc2nc3n(c(=O)c2c1C)Cc1ccccc1-3	·	10	3.7*	3	1.1	7%
COc1ccc(NC(=O)c2oc3ccccc3c2NC(=O)COc2ccccc2OC)c(OC)c1	·	7	5*	2	1.1	5%
COc1ccccc1C1C=C(c2ccc(Cl)cc2)Nc2nc(NS(C)(=O)=O)nn21 (centres undefined)	·	9	4*	5	1.1	7%
O=C(CN(c1ccc2c(c1)OCCO2)S(=O)(=O)c1ccccc1)NCc1ccco1	i	0	1.1	0	1	0%
Cc1ccc(CNc2nc3ccccc3n3nnnc23)cc1	i	9	2.4*	0	1.1	10%
Cc1ccc(-n2nc(-c3ccc(N)cc3)cc2N)cc1	i	0	1.1	10	1	3%
CC1CCN(CCNC(=O)CN(C)S(=O)(=O)c2cccc3nsnc23)CC1	i	19	1.1	0	1	7%
Cc1cccc(-n2c(N)cc(=O)[nH]c2=S)c1	i	16	1.2	5	1.1	7%
CCOc1ccc2nc(C)cc(C(=O)O)c2c1	·	5	3.8*	8	0.99	7%
CCCCCn1c(=NC(C)=O)c(C#N)cc2c(=O)n3ccccc3nc21	·	11	3.6*	3	1.1	7%
CCOC(=O)N1CCC(N2C(=O)c3ccccc3C2Nc2cc(C(=O)OC)cc(C(=O)OC)c2)CC1 (centres undefined)	·	0	2.1*	0	1.1	0%
CCCS(=O)(=O)n1nc(-c2ccc(OC)cc2OC)cc1N	i	1	1.1	4	1.1	2%
CCCN1CCN(C(c2cc3cc(OCC)ccc3[nH]c2=O)c2nnnn2C2CCCCC2)CC1 (centres undefined)	·	6	4.3*	4	1	5%
COc1ccc(OC)c(-c2cc(C(=O)Nc3cc(C)n(Cc4ccc(Cl)cc4)n3)no2)c1	i	18	3.8*	0	1	6%
Cc1ccc2c(c1)[nH]c1c(=O)n(CCN3CCCCC3)cnc12	i	11	1.7	0	1.1	6%
CC(=O)OC1C(OC(C)=O)N(C(C)=O)C(=O)N1C(C)=O (centres undefined)	i	7	1.1	11	1	6%
Cc1nc2sc3c(NCc4ccco4)ncnc3c2c2c1COC(C)(C)C2	i	9	1.4	1	1.1	3%
CCOC(=O)CSc1nc(N)c(C#N)c(-c2ccc(OC)cc2)c1C#N	i	7	1.1	13	1	7%

Source: PubChem
